The record followed here is ChEMBL document CHEMBL3988442, “University of Dundee, Small-Polar-MMV Screening Library” (2021).

Common to all, as to set-up: scale not given: direction of the effect not stated beside the values
Assay [1] concerns the target Protein translocase subunit SecA (Escherichia coli (strain K12)) (UniProt P10408). Nature of the assay: Assay to Identify E. coli SecA ATPase Inhibitors. The format is functional. The settings on record: 30 µM.
The target in assay [2] is T1, Ubiquitin-activating enzyme e1, putative (Leishmania donovani (strain BPK282A1)) (UniProt E9BSI1).
T1 sequence (whole entry): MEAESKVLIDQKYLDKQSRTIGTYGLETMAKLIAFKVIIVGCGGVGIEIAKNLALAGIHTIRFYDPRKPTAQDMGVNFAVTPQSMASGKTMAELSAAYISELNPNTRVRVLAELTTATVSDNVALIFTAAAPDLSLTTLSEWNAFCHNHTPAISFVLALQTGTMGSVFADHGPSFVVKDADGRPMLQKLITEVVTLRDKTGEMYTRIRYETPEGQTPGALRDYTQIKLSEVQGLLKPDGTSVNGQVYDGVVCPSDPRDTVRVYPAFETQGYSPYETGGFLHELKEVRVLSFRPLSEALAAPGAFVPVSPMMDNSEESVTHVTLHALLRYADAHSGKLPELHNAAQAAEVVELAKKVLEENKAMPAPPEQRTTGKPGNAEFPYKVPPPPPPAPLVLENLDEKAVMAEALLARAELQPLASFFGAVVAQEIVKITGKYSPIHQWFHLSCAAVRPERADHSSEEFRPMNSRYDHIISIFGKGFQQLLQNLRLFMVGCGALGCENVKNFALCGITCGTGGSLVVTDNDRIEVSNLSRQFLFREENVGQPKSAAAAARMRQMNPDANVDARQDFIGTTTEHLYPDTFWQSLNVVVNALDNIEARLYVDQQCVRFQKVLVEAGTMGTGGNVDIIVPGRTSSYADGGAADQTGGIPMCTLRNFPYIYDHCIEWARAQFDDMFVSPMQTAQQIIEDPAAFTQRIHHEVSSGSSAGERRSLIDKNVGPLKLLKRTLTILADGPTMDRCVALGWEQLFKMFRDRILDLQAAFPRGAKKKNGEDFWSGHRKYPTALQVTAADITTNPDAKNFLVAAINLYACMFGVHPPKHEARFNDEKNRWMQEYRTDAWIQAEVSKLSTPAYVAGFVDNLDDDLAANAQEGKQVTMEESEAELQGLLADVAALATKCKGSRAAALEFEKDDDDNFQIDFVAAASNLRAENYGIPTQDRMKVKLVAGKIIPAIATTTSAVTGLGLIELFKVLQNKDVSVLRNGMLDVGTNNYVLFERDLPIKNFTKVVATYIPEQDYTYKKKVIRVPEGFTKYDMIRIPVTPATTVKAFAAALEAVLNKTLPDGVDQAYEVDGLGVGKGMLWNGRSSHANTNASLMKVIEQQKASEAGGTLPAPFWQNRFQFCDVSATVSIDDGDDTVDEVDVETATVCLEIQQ
Kind of assay: Leishmania donovani Ubiquitin Activating Enzyme (LdE1). The format is functional. The settings on record: 30 µM.

Assay [3] addresses AMP-activated protein kinase, AMPK (Homo sapiens) (UniProt P54646+O43741+P54619+Q9UGJ0+Q9Y478+Q13131+Q9UGI9). Kind of assay: AMP-dependent Kinase enzyme assay. An in vitro enzyme assay that detects ADP turnover that is directly proportional to AMPK activity. This uses naive AMPK that is activated during the assay with MK-8722. Type of assay: functional. The settings on record: 30 µM.

For assay [4], the target named is Sialic acid-binding Ig-like lectin 9 (Homo sapiens) (UniProt Q9Y336). Nature of the assay: Hs-Siglec9 ALPHAscreen SOP 20170721. As to conditions: 10 µM.
A further assay deals with Trypanosoma cruzi. Kind of assay: Trypanosoma cruzi phosphomannomutase and mannose-1-phosphate guanylyltransferase assay. The format is functional. As to conditions: 10 µM.
Assay [5] has as its target T2, Arginase-2, mitochondrial (Homo sapiens) (UniProt P78540).
T2 sequence (whole entry): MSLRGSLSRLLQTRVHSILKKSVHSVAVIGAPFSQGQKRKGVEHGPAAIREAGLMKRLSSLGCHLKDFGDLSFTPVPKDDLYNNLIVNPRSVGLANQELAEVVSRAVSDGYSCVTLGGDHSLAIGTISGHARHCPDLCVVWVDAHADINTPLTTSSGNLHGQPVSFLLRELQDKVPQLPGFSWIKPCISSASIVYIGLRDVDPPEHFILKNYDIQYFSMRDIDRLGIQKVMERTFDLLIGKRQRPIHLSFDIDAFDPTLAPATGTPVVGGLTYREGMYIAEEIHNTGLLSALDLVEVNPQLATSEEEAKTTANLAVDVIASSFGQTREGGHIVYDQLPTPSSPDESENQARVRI
Nature of the assay: in vitro enzyme assay to detect the production of urea directly proportional to the activity of Arginase II. Also: in the data most compounds retested in dose-response had high values. The format is functional. The settings on record: 33.3 µM.

Assay [6] concerns the target T3, Proteasome subunit beta (Trypanosoma cruzi) (UniProt O96673).
T3 sequence (whole entry): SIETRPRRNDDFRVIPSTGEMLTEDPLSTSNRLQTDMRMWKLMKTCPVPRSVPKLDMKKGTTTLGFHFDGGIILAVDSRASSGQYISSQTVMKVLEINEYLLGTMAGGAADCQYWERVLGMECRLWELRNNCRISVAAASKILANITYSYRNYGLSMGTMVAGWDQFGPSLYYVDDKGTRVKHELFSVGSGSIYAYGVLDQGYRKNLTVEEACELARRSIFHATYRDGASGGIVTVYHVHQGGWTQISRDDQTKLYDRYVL
Nature of the assay: Trypanosoma cruzi proteasome chymotrypsin-like activity (TcProtChymo) assay. Also: in the data most compounds retested in dose-response had high values. As to conditions: 9.37 µM. Type of assay: functional.

The species named for the next assay is Homo sapiens. Nature of the assay: To identify inhibition of the IFN signalling (Jak-Stat) pathway via expression of an eGFP reporter gene under the control of an IFN-stimulated response element (ISRE) containing MxA promoter. Type of assay: functional. As to conditions: 30 µM. On the technique in general: A reporter such as luciferase makes a cellular process visible.

For assay [7], the target named is T4, Tyrosyl-tRNA synthetase, putative (Trypanosoma cruzi (strain CL Brener)) (UniProt Q4DSP6).
T4 sequence (whole entry): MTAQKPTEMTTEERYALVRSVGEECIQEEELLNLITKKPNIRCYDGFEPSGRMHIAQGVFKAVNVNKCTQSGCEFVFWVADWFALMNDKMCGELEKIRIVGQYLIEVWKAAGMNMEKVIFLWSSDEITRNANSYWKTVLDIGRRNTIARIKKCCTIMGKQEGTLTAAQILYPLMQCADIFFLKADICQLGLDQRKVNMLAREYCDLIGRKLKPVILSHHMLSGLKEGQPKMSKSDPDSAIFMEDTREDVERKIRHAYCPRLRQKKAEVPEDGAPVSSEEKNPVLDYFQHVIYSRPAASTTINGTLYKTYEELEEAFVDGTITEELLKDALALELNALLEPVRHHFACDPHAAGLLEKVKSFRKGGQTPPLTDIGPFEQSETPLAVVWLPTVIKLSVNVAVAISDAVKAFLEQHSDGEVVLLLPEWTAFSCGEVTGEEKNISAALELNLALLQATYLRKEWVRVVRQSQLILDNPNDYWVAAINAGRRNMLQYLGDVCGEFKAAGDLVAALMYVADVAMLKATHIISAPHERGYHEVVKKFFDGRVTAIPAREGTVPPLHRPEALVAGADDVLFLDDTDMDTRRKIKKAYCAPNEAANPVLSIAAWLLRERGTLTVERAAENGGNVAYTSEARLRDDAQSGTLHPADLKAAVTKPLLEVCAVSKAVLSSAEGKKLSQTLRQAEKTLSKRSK
Nature of the assay: Trypanosoma cruzi tyrosyl tRNA synthetase (TcYRS) _High Tyrosine SOP. Also: in the data most compounds retested in dose-response had high values. The format is functional. The settings on record: 30 µM.

The target of assay [8] is T4, Tyrosyl-tRNA synthetase, putative (Trypanosoma cruzi (strain CL Brener)). Nature of the assay: Trypanosoma cruzi tyrosyl tRNA synthetase (TcYRS) SOP. Type of assay: functional. The settings on record: 30 µM.
Assay [9] concerns the target Chromo domain-containing protein 1 (Saccharomyces cerevisiae (strain ATCC 204508 / S288c) (Baker's yeast)) (UniProt P32657). Kind of assay: ScCHD-1 Enzyme Inhibition Assay. Also: in the data most compounds retested in dose-response had high values. Type of assay: functional. As to conditions: 30 µM.

For part of these data: Potency and affinity values are given separately.

Sialic acid-binding Ig-like lectin 9 (Homo sapiens), sequence (Q9Y336 whole entry): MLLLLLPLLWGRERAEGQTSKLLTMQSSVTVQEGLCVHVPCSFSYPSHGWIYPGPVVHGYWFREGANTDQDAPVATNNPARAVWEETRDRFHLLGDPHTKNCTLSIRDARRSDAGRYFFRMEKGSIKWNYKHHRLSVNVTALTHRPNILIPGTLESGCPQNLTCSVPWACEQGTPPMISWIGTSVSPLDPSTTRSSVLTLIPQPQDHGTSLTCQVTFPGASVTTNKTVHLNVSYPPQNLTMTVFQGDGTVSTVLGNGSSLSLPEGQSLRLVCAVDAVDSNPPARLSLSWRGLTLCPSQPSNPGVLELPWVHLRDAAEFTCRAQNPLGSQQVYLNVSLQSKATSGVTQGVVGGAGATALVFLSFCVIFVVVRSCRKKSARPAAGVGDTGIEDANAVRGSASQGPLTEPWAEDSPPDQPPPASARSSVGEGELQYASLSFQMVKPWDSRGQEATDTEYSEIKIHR
Protein translocase subunit SecA (Escherichia coli (strain K12)), sequence (P10408 whole entry): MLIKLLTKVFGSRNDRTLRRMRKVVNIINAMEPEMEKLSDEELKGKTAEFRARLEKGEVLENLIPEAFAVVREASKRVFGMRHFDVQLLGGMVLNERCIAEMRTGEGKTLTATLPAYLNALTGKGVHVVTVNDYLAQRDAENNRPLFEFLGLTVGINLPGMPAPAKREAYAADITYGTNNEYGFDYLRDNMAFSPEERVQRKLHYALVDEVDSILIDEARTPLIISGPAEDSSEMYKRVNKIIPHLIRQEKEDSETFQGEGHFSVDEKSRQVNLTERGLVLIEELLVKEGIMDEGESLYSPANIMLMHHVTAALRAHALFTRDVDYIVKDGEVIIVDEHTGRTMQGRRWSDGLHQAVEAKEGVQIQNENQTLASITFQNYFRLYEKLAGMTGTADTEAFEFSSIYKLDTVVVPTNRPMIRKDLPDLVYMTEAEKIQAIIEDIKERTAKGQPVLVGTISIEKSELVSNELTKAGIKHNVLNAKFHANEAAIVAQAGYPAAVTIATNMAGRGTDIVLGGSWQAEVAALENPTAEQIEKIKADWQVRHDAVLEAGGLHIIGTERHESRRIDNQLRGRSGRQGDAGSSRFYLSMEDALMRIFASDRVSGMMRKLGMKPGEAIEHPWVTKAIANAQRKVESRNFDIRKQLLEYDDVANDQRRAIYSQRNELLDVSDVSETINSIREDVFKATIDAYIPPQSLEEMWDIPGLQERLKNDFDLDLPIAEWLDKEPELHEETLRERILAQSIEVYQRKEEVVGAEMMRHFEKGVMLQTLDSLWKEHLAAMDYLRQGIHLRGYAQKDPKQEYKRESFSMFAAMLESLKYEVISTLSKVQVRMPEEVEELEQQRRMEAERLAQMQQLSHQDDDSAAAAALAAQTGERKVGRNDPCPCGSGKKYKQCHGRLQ
Chromo domain-containing protein 1 (Saccharomyces cerevisiae (strain ATCC 204508 / S288c) (Baker's yeast)), sequence (P32657 whole entry, the tested form may be a part): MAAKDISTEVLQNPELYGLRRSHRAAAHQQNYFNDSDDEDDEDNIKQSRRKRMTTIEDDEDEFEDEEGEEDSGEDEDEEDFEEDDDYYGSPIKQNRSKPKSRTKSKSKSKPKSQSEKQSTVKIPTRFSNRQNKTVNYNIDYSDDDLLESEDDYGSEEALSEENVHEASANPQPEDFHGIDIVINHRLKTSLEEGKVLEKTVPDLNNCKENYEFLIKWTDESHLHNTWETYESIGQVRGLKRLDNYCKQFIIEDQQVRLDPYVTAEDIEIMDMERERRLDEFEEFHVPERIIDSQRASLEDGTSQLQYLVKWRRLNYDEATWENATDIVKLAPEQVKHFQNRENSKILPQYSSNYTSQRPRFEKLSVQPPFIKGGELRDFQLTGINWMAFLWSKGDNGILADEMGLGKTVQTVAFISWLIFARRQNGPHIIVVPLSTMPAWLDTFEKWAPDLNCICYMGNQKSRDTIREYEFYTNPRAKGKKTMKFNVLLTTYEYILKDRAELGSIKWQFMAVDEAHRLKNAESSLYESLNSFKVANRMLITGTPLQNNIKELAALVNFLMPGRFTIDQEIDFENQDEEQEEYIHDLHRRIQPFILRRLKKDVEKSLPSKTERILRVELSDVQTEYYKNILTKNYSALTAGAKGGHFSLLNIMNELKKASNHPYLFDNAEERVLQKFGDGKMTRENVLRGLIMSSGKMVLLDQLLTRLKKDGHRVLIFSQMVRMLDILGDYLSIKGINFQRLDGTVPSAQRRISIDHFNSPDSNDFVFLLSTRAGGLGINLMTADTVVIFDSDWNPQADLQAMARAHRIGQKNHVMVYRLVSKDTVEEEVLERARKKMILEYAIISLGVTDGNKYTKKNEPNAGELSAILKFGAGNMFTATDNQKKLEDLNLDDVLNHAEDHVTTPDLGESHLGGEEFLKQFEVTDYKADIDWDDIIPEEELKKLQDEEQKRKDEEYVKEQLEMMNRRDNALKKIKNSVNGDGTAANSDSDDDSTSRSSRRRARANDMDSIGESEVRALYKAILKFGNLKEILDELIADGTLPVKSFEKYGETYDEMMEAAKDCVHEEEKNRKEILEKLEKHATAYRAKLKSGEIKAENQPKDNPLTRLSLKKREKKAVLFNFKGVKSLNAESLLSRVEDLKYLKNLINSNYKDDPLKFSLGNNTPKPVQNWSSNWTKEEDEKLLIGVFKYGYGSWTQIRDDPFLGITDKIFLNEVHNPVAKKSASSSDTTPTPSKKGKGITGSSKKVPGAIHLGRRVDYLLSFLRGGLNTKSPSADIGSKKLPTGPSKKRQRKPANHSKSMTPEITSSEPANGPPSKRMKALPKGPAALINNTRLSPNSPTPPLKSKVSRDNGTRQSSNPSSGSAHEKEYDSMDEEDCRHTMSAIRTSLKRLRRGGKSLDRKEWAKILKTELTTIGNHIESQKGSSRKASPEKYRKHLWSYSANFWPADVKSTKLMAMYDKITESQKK

With `N#Cc1cccc(SCCS(N)(=O)=O)c1`, the Percent Effect in assay [1] is -3.48%; in [2], 1.39%; in assay [3], -2.94%; in assay [4], 14.2%; with Trypanosoma cruzi it was 5.15%; in assay [5] it was -9.27%. The Percent Effect was 15.3% in assay [6]; 7.55% in the assay filed under Homo sapiens; 0% in [7]; 5.13% in assay [8]; -3.3% in [9].
As to `O=C(c1cnccn1)N1CCc2onc(CN3CCOCC3)c2C1`, the Percent Effect in assay [1] was -1.8%; in assay [2], 0%; in assay [3], 11.9%; in assay [4] it was -11%; with Trypanosoma cruzi, -6.75%; in assay [5], 2.87%. Also, the Percent Effect in assay [6] is 11.8%; in the assay listed under Homo sapiens, 13.9%; in assay [7] it was 1.08%; in assay [8], 2.56%; in assay [9], -5.16%.
Consider `O=C1C[C@H]2[C@@H](CCN2C(=O)c2ccccc2)N1CCN1CCOCC1`, for which the Percent Effect is -2.13% in assay [1]; -2.74% in assay [2]; 0.783% in assay [3]; 2.27% in assay [4]; 0.794% in the assay on Trypanosoma cruzi; -2% in [5]. In addition, the Percent Effect in assay [6] is 2.48%; in the assay filed under Homo sapiens, 0.931%; in [7] it was 2.08%; in assay [8], -1.24%; in assay [9], -3.6%.
As to `Cc1nnc(NC(=O)NCc2cc(F)cc(F)c2)s1`, the Percent Effect in assay [1] was -1.16%; in [2], 21.1%; in assay [3], -3.09%; in assay [4], -15.6%; in the assay on Trypanosoma cruzi, -9.43%; in assay [5], 5.75%. The Percent Effect in assay [6] was 10.7%; in the assay listed under Homo sapiens, 13.5%; in assay [7] it was 4.43%; in assay [8], 13.6%; in [9], -3.4%.
For `CN(CC1CCCO1)C1CCN(CCc2ccccn2)CC1` (centres undefined), the Percent Effect was -1.45% in assay [1]; 0% in [2]; -5.1% in [3]; 7.51% in assay [4]; -1.95% in the assay with Trypanosoma cruzi; 0.924% in assay [5]. Besides, the Percent Effect in [6] was -0.898%; in the assay listed under Homo sapiens, 7.31%; in [7] it was 3.96%; in assay [8], 1.22%; in assay [9] it was 8.88%.
For the molecule `O=C(CN1CCOC(Cn2cccn2)C1)NCc1cccs1` (centres undefined), the Percent Effect in [1] is 0.0678%; in assay [2] it was -2.7%; in [3], -5.7%; in assay [4], 11.3%; in the assay with Trypanosoma cruzi it was 1.58%; in [5] it was -0.924%. In addition, the Percent Effect in [6] was 1.98%; in the assay filed under Homo sapiens, -5.12%; in assay [7], 0.99%; in assay [8] it was 3.66%; in assay [9], -4.1%.
Turning to `COc1cccc(CN(C)C(=O)Nc2ccc3c(c2)OCCO3)c1`, the Percent Effect in assay [1] was -0.723%; in assay [2], 18.4%; in [3], -0.168%; in assay [4], -10.2%; with Trypanosoma cruzi, 0.0974%; in [5] it was 2.37%. Also, the Percent Effect in [6] was 26.6%; in the assay filed under Homo sapiens, 22.9%; in [7] it was 1.06%; in [8] it was 10.4%; in assay [9], -8.52%.
In the case of `Cn1cccc1CNC(=O)CCCc1nnc2ccccn12`, the Percent Effect in assay [1] is -4.97%; in [2], 6.67%; in assay [3], -2.6%; in [4], 1.09%; in the assay with Trypanosoma cruzi, 3.14%; in [5] it was -8.28%. For the same molecule, the Percent Effect in assay [6] was 12.4%; in the assay filed under Homo sapiens, -1.85%; in assay [7], 3.17%; in assay [8], 2.56%; in assay [9], -6.43%.
Take `CCc1cc(C)c(C(=O)N2CCCC2CC(=O)c2cnn(C)c2)o1` (centres undefined): the Percent Effect in assay [1] was -1.93%; in assay [2], -1.27%; in [3] it was 169%; in [4], -0.655%; in the assay with Trypanosoma cruzi, -1.13%; in assay [5] it was -1.5%. Also, the Percent Effect in [6] was 7.03%; in the assay filed under Homo sapiens, 7.3%; in [7] it was -1.04%; in assay [8], 0%; in [9], -4.62%.
